# Measured values as given in PubChem BioAssay (Tox21).
# Records with an inconclusive call do not appear. Unmarked numbers belong to inactive results. Calls follow the shape of the full dose curve.
# Target: Vitamin D3 receptor (Homo sapiens) (UniProt P11473)
# Test: qHTS assay to identify small molecule agonists of the vitamin D receptor (VDR) signaling pathway (AID 743222)
# Conditions: HEK293T VDR-UAS-bla, beta-lactamase FRET ratio, 16 h; series mostly up to 63.5 µM; activation: at the top concentration
# From the text: National Center for Advancing Translational Sciences [NCATS]
# NIH Chemical Genomics Center [NCGC]
# U.S. Environmental Protection Agency [EPA]
# National Institutes of Environmental Health Sciences [NIEHS]
# National Toxicology Program [NTP]
# U.S. Food and Drug Administration [FDA]
# The vitamin D receptor (VDR), a member of nuclear hormone receptor superfamily, plays a critical role in calcium homeostasis and bone metabolism. It is also involved in cell differentiation and growth, and thrombogenicity.
# Tox21 Assay Protocol Summary:
# VDR-bla cells were dispensed at 2,000 cells/6 uL/well into black wall/clear-bottom 1536-well plates using a Multidrop Combi (Thermo Fisher Scientific, Waltham, MA) dispenser. After the assay plates were incubated at a 37C and 5% CO2 for 4 h, 23 nL of compounds dissolved in DMSO, positive controls or DMSO only was transferred to the assay plate by a Pintool station (Kalypsys, San Diego, CA). The plates were incubated at 37C and 5% CO2 for 16 h. After 1 uL of LiveBLAzerTM B/G FRET substrate was added using a Bioraptr Flying Reagent Dispenser (FRD) workstation (Beckman Coulter, Indianapolis, IN, USA), the plates were incubated at room temperature for 2 h, and fluorescence intensity was measured by an Envision plate reader (PerkinElmer, Shelton, CT).
# % is scaled to controls: 0 for no effect and ±100 for the full control effect.
# Sequence of Vitamin D3 receptor (Homo sapiens) (P11473 whole entry, looked up): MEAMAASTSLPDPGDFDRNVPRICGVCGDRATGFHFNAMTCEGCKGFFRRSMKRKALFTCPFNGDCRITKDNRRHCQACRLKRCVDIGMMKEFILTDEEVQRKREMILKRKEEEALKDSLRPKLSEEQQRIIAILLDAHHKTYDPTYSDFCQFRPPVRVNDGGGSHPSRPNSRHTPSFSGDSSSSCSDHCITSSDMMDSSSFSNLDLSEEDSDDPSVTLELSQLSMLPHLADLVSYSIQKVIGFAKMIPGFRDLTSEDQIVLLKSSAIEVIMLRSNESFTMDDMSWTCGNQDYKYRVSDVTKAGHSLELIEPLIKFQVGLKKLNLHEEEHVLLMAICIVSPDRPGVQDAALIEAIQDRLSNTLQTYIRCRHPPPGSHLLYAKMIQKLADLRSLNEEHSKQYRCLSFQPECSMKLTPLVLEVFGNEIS
row,Structure (SMILES),activation
1,Cc1c(C(=O)NCCO)[n+](=O)c2ccccc2n1[O-],-14.7%
2,CC(C)CCCCCCc1ccc(OCCOCCO)cc1,-4.11% [at 81.1 µM]
3,CC/C=C\CCOC(=O)CCCCC,-9.29%
4,CCCCNc1ccc(C(=O)OCCN(CC)CC)cc1,14.3%
5,COC(=O)/C=C(/C)N,-0.109%
6,CC1=NN(c2cc(Cl)c(S(=O)(=O)O)cc2Cl)C(=O)C1N=Nc1ccc(S(=O)(=O)O)cc1 (stereo not given),3.14%
7,O=C(C(Cl)Cl)N1CCOC12CCCCC2,-2.23%
8,CCOC(=O)C(Br)c1ccccc1 (stereo not given),3.64%
9,CCOC(=O)c1ccccc1O,6.9%
10,O=C1N(c2ccccc2)c2ccccc2C1(Cc1ccncc1)Cc1ccncc1,5.35%
11,CC(C)OC(C)C,1.07% [at 81.1 µM]
12,C[C@@H]1CN(c2c(F)c(N)c3c(=O)c(C(=O)O)cn(C4CC4)c3c2F)C[C@H](C)N1,8.88% [at 29.5 µM]
13,Cc1c(N)cccc1N,-6.48% [at 81.1 µM]
14,CC(C)=CCCC(C)CCOC=O (stereo not given),-19.8%
15,CN1CCN(c2c(F)cc3c(=O)c(C(=O)O)cn(CCF)c3c2F)CC1,-1.93%
16,CN(C)Cc1ccccc1,0.765% [at 81.1 µM]
17,CCC(=O)Nc1ccc(O)cc1,-0.147%
18,CCC(=O)O[C@]1(C(=O)SCF)[C@H](C)C[C@H]2[C@@H]3C[C@H](F)C4=CC(=O)C=C[C@]4(C)[C@@]3(F)[C@@H](O)C[C@@]21C,-3.88%
19,O=C(CC(=O)C(F)(F)F)c1ccccc1,4.05% [at 81.1 µM]
20,CCOC(=O)C1CC(=O)C(=C(O)C2CC2)C(=O)C1 (stereo not given),1.51%

row,Structure (SMILES),activation
1,Cc1cc2nc(N)sc2cc1C,9.02% [at 81.1 µM]
2,Cc1cc(S(=O)(=O)O)c(N)cc1Cl,-2.49% [at 81.1 µM]
3,O=C(O)C(=O)Cc1c[nH]c2ccccc12,-4.6%
4,Nc1cccc(S(=O)(=O)O)c1,-3.78%
5,CCOC(=O)NCCC[Si](OCC)(OCC)OCC,8.41%
6,FC(F)(F)C(Cl)(Cl)Cl,-0.718%
7,Cc1c(-c2ccccc2)oc2c(C(=O)OCCN3CCCCC3)cccc2c1=O,4.48%
8,C1CSCCS1,4.7%
9,CC(C)O,-9.53% [at 81.1 µM]
10,CC(=O)N(CC(O)CN(C(C)=O)c1c(I)c(C(=O)NCC(O)CO)c(I)c(C(=O)NCC(O)CO)c1I)c1c(I)c(C(=O)NCC(O)CO)c(I)c(C(=O)NCC(O)CO)c1I (stereo not given),2.58%
11,CNCCC(Oc1ccccc1OC)c1ccccc1 (stereo not given),0.367%
12,CC(C)(CO)[C@@H](O)C(=O)NCCC(=O)O,0.396% [at 81.1 µM]
13,O=C1C=CC(=O)O1,-7.15% [at 81.1 µM]
14,C=Cc1ccccc1,-1.21%
15,Cc1nc(-c2ccccn2)ncc1C(=O)Nn1cc(C)c2cc(F)ccc21,-2.43%
16,OCC(CBr)(CBr)CBr,-1.35%
17,CC(C)=CCC[C@](C)(O)[C@@H]1CC=C(C)CC1,5.62%
18,CCCS(=O)c1ccc2nc(NC(=O)OC)[nH]c2c1 (stereo not given),0.466%
19,CC(Oc1c(Cl)cccc1Cl)C1=NCCN1 (stereo not given),-9.83%
20,O=c1[nH]cnc2c1ncn2[C@@H]1O[C@H](CO)[C@@H](O)[C@H]1O,5.68%
